The source of these data is PubChem BioAssay AID1508600 (Functional Genomics Laboratory (NCATS/FGL), 2020).

Out of some 53,000 sequences screened, about 3,700 (7%) were called active. Only a selection was taken, and actives are over-represented in it overall. Values without a mark were called inactive.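 Rule for the calls: active = gene knockdowns whose robust z-score for IL-1 alpha signal is at least 2 or at most -2, so actives lie on both sides; inactive = the rest.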

This test can be described thus: Components of the Cytosolic LPS Sensing Pathway: Gene Identification via Genome-wide siRNA Screen.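 Note: robust z of the log signal after scaling to non-targeting control siRNA wells of the plate.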 To be noted: RAW264.7 macrophages, IL-1a HTRF, actives lie on both sides, screened at 100 nM (by protocol), cells primed 5 h with Pam3CSK4 first. The procedure, abridged:
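Cells (RAW264.7, 1×10^4 per well) were transfected with siRNA at 100 nM and cultured 48h at 37 degrees C. Pam3CSK4 was added for 5 hours; LipidA transfection followed for 24 hour. IL-1a was then measured by HTRF.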
Turning to GGAAAUGUUCUUCAUGUCATT against 1110038F14Rik, the z-score is -1.95.
Consider CGCCUUCCUUCAACACGCATT against 1700049L16Rik, for which the z-score was -1.12.
To “GGGACACGAUGAGGAGUCATT against Cfap410” belongs -2.21 (active); to CCAUGUUCAGAAGAGAAUATT against Igsf11, -1.69.
As for GGAUACAGUUUCUGAAAUCTT against Mlxipl, the z-score is 2.6 (active).
The figure for CCGAGCAGGAUUGCAUAUATT against Cspg5 is 1.41; for GGGAAGAUGUGGAUGUCAUTT against Oprk1 it is -1.05.
As to GGCCUCCUAAGAGGACUCATT against Dach1, the z-score is -1.11.
To GGGCCAAAUAGCUAUGCAGTT against Aldoc belongs -0.309; to GGGAUAAGACAGGAGACUUTT against Slc16a11, 0.227.
For the sequence GGGAGAUCUUGACAAAUUCTT against Aplp1, the z-score is 2.32 (active).
Take GGUCAUCGAAUCUGGAGUATT against Pyroxd1: the z-score was -0.282.
Take GGCCAGAAUGUAUAAAGCUTT against Mboat7: the z-score is -1.
To GCUUCUGGUUUUCGGCUAUTT against Sfswap belongs 0.427.
Take GGUCCUCUCAGACAUGAAGTT against Pagr1a: the z-score is -0.237.
Take GGAAGUUAGCUCCUAAAUATT against Pirt: the z-score was -0.383.
On to CCAUGACACUCAUUCCCAGTT against Tbc1d7, for which the z-score is -2.64 (active).
To CCAUACAUAAAAAGCCGCCTT against Il1rl1 belongs 1.29; to GGUGAGAAUGUGCUUCAAUTT against Egr2, -0.0732; to GGUAAAAUUCCAGAGUUGUTT against Serpinb9, -0.412.
As to CCUCAUGCAGUUAAAUAUGTT against Kera, the z-score was -1.56.
For GGCAGCGAAAGUUUUCAAGTT against Pcdhga12, the z-score is 0.721.
With GGCUGCUGUCAUUAUUUGUTT against Terf2, the z-score was -0.768.
For GGACUACAUGCUCACGUUATT against Ccm2, the z-score is 2.07 (active).
As to GGAGUAAAAAUGAGUAUGATT against Abcg3, the z-score was 0.534.
On to GGCUGUGGUGAAGACUUUCTT against Cd81, for which the z-score is -1.06.
In the case of GCCGUGUUCAUGAAUAAACTT against Glce, the z-score is -0.392.
The figure for GGUAUUUUUGCAUUUGUCCTT against Pip4p2 is 1.32; for GGUUCUAAUUAGAGAAACATT against Tcte1 it is 0.461.
As to GGCCCUAGAUGAGCACAAATT against Kcnh3, the z-score is 2.48 (active).
In the case of GCGGAUUAACCUCUGUGGCTT against Igfl3, the z-score was 0.244.
Turning to GCAGAUAGCCCACGUCAUUTT against Nfkb2, the z-score is 0.881.
On to GGAGACAGAGAAGAUUUGUTT against Mia2, for which the z-score was -0.21.
As for GGUGAUUUCGGGUAACGAGTT against Ddr1, the z-score was -2.17 (active).
For GCCAAGCCAUCUCAUUAAATT against Wdr18, the z-score is -0.724.
Consider GGACUGUGAUCAGGUUUGUTT against Elk3, for which the z-score is 0.695.
For the sequence CCAAGUCAGUGCUGUAAAGTT against F830104G03Rik, the z-score was -1.58.
Turning to GGAGCUGUAUGAGAUAGAGTT against Zfp566, the z-score is 4.15 (active).
Turning to GGACCAAAGAUGCAUCAGUTT against Zfyve16, the z-score is -0.788.
With GCUUCAAGUCAACUUAGUCTT against Hal, the z-score was 1.24.
CCAGGAUCCUGUUUCUGACTT against AF067061: the z-score is 2.19 (active).
Take GGUCAGCCAGACCAUUUCUTT against Edc3: the z-score is -1.27.
To GCUAGAUGUAGAUAGAUAATT against Plekhm3 belongs -0.569.
To GCAAUCUGUCCUUCUGUGATT against Olfr1133 belongs -0.818; to GGACAGUGUGUUUUCUUGUTT against Ankle1, 0.551.
The figure for GGCCAUUAACCAGUCUAUCTT against Cdhr5 is 0.977; for GGGAAGGAAUAUGAUGGGCTT against Sik3 it is -0.704; for GCUAUUAGGAAAUGAAAGATT against Ncald it is 0.384.
As for GGAUCAAUUCUAGAAUCAGTT against Runx3, the z-score was 0.586.
The figure for GGGAAAAGAUCGACAAAGATT against Plk2 is -0.217.
For GGAACGUGGAUCUUUUUAUTT against Wiz, the z-score was 2.42 (active).
Consider GCAGGUACUAUUUGUGACGTT against Olfr30, for which the z-score was 1.07.
Turning to GCAGGCAUCAUCACGACAUTT against Gprc5c, the z-score is 0.402.
CCUAUUGUGAGCUUAAUGCTT against Nrxn2: the z-score was -0.74.
As for GCCAAGCUUGUCCAUUGAUTT against Akap9, the z-score is -0.443.
In the case of AGUGAAACUAAACUGGAGUTT against 2610318N02Rik, the z-score is 1.41.
GGAAGGUGUCAAUAAAGAUTT against Lypd3: the z-score was 0.0184.
On to GGAGCUGGAAGAGUGGUAUTT against Clta, for which the z-score was -0.535.
In the case of GCCAGUUUCCAGUCCUUGUTT against Dppa5a, the z-score is -0.2.
CGGUUUAACAGCAAGGGUATT against Sec61a1: the z-score is -2.75 (active).
Consider GGUUUUUCUGUCAAGUGCUTT against Lgr5, for which the z-score is -0.303.
Turning to GGAAGUUACUGUUGAGUAGTT against Olfr114, the z-score was 0.209.
Turning to GGAGCUUCUUUUCCCUCUATT against Gcgr, the z-score is -0.684.
As for CCUGGACACGAUUUCAGAGTT against Rbm6, the z-score is 1.18.
To GGUAGUGAUCCUCAAAAAATT against Myc belongs 1.84; to GGGACUAAUGUUUUGCCUATT against Krt16, -2.62 (active); to GAUGCUCUCUGCUCUGAGATT against C030016D13Rik, -0.0555.
In the case of GCCAUAUGAUAAUAUAGAGTT against Gbp6, the z-score was -0.574.
With GGAGAAGCAGAUUCUUCAATT against Calhm6, the z-score is -0.0547.
As for GCUGUUACUCUUAAACAAATT against Pdhx, the z-score was 0.254.
For the sequence GCAGGAGGAUUAGUAAAUUTT against Ier2, the z-score was 0.966.
The figure for GCUACUGACCAUUCUAACUTT against Tmem198b is 0.264.
As for GGUUUUGUACUUUCAUAGATT against Fam111a, the z-score was 0.523.
For the sequence GGUCAUGGUCUGAGAUUCUTT against Txnl4a, the z-score was -2.34 (active).
For the sequence CGAUUCCGUCAAAUUAAAGTT against Catsper2, the z-score was 0.156.
Consider UCCCUAACGGCCCUUUUUATT against H4c14, for which the z-score is -0.729.
For “GCAUGUUUGGAUUGCUAUUTT against Olfr653”, the z-score is 0.999.
Consider GCUCCUGGUCUCAUUUACATT against Taf9b, for which the z-score was -0.386.
Regarding GGCGGUGAUCCAGGGUUUATT against Klc2, the z-score was 2.62 (active).
GGUCAAUUCCCAUACCCUGTT against Tfr2: the z-score is -1.23.
Regarding GGACCCAAGAAGAUGACGUTT against 0610010K14Rik, the z-score was -0.694.
In the case of CCCUCUGAACUAUAUGACUTT against Olfr700, the z-score is -1.09.
Turning to GGCAGAAAGUAAAUCCGUGTT against Exoc3l4, the z-score is -1.22.
The figure for GUAUUAAGACCAAACAGAUTT against Olfr623 is -0.497; for CGAAGGCUUCCCUUUUAUCTT against Tmem150b it is 2.67 (active); for GGUAUCUUCUCUUGGAAAATT against Tex12 it is -0.533.
As for GGAGAAAACCUAGAAAUUUTT against Galnt1, the z-score was 0.238.
For the sequence CCCAUUCACUCAUCACAUGTT against F630003A18Rik, the z-score was -1.4.
Consider GGCUUCAAAACAUUUUCAGTT against Kansl1l, for which the z-score was 2.81 (active).
Consider GGCAAAUAUUCAGUUUGGATT against Scarb2, for which the z-score is -0.00406.
As to GUGGAAAACAAGUGGCGGUTT against Cox7c, the z-score is 0.241.
GUGAGUAGGUAGGAAGCAUTT against Cd200r2: the z-score is -2.56 (active).
On to GGCACACAAACAAUUGGUATT against Rrp36, for which the z-score is -0.318.
GCUAGAUCUUUCAUCCAACTT against Lrtm1: the z-score was 1.2.
Take CCUGCAUUUACUCAACUUGTT against Snrpe: the z-score is -1.74.
Take GCAGUUGAUGAUAAUGUGATT against Pot1b: the z-score is -0.0269.
Turning to GCUUGUGCUGAAUUACACCTT against Vps35, the z-score is 2.11 (active).
For GCAUUGAAGUCACCUCCACTT against Clcn2, the z-score was 0.161.
Regarding GGCAGCACCAUCGUCUAAUTT against 4930432E11Rik, the z-score is 0.622.
Take GGGUUCUGUGUAAAUGUAUTT against Gzma: the z-score was 0.203.
In the case of GGAAGGAAUUGGUUACCUATT against Cep72, the z-score was -0.2.
For GGCACACACUCCCUGACAATT against Cst3, the z-score is -0.863.
Regarding GACUUCGGACAAAUGGUGCTT against Lce1f, the z-score is 2.27 (active).
To GAAAAGAGUUUCCACGAGATT against Il19 belongs 0.0645.
As for GGACGUAGAAGUUUGGGAGTT against Nupl2, the z-score was 1.39.
Take “CCUUCUGGAGUACAUAUCCTT against Trip6”: the z-score is 0.16.
For the sequence CGCAUCAUAUUCUGAUUCCTT against Rmnd5b, the z-score is 0.138.
As to GGCUCUUGGAUAUUUCCGATT against Nop9, the z-score was 0.342.
